Here are results for eleven compounds from PubChem BioAssay.

Calls of active or inactive are those of the source.

The nature of assay [1]: binders of probe aFSTL3 on microarray, primary screen, stem cell growth factor project, biochemical, small-molecule microarray, fluorescence 635/667 (AID 1064).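 Note: measures binding of the biotinylated anti-FSTL3 antibody to printed compounds.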 To be noted: higher = more signal.
The nature of assay [2]: binders from COS7 lysate, DM2A8 probe, primary screen, torsin A project, cell lysate, small-molecule microarray, fluorescence 635/667 (AID 1065). The note with it: higher = more signal, COS7 lysate expressing mutant human TOR1A.
A short description of assay [3]: binders of probe aFGF2 on microarray, primary screen, stem cell growth factor project, biochemical, small-molecule microarray, fluorescence 635/667 (AID 1067).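 Note: measures binding of biotinylated aFGF2 protein to printed compounds on slides; z-score merges feature fluorescence and signal-to-noise across triplicate slides.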 To be noted: higher = more signal.
The nature of assay [4]: binders of probe aFGF10 on microarray, primary screen, stem cell growth factor project, biochemical, small-molecule microarray, fluorescence 635/667 (AID 1071).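 Note: score merges 667 nm spot intensity and signal to noise from triplicate slides.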 To be noted: higher = more signal.
Assay [5] has as its target Neurogenic locus notch homolog protein 2 (Homo sapiens) (UniProt Q04721). The assay can be described thus: Notch2 binders on small-molecule microarrays, primary screen, biochemical, small-molecule microarray, 635 nm fluorescence, stem cell growth factors (AID 1073). To be noted: Notch2 binding, higher = more signal.
Assay [6] addresses Pro-neuregulin-1, membrane-bound isoform (Homo sapiens) (UniProt Q02297). Put plainly: NRG1 binders on small-molecule microarrays, primary screen, psychiatric disease protein project, biochemical, small-molecule microarray, fluorescence 635/667 (AID 1075).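 Note: score combines 667 nm spot fluorescence with signal to noise.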 The note with it: NRG1 binding, 635 nm fluorescence, higher = more signal.
Assay [7] concerns Neuregulin-1 EGF-like domain. Put plainly: binders of neuregulin-1 EGF-like domain, primary screen, biochemical, small-molecule microarray, 635 nm fluorescence (AID 1081).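 Note: binding of the protein to compounds printed on small-molecule microarray slides.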 To be noted: small-molecule microarray binding, higher = more signal.
Assay [8] in a line: FRG1 promoter luciferase signal modulators, primary screen, FRG1 inhibition for FSHD, cell-based, C2C12 myotubes, firefly/Renilla luciferase, luminescence (AID 1084). To be noted: higher = more signal, called active from +8 up or from −8 down.
Assay [9] in a line: binders of probe aFST on microarray, primary screen, stem cell growth factor project, biochemical, small-molecule microarray, fluorescence 635/667 (AID 1086).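 Note: score merges 667 nm fluorescence with signal-to-noise of each printed compound spot.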 The note with it: higher = more signal.
Assay [10] in a line: binders of probe aHhip on microarray, primary screen, stem cell growth factor project, biochemical, small-molecule microarray, fluorescence 635/667 (AID 1087).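 Note: score merges spot fluorescence at 667nm with spot signal to noise ratio.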 The note with it: higher = more signal.

Chain of Neurogenic locus notch homolog protein 2 (Homo sapiens) (Q04721 whole entry, looked up, canonical isoform): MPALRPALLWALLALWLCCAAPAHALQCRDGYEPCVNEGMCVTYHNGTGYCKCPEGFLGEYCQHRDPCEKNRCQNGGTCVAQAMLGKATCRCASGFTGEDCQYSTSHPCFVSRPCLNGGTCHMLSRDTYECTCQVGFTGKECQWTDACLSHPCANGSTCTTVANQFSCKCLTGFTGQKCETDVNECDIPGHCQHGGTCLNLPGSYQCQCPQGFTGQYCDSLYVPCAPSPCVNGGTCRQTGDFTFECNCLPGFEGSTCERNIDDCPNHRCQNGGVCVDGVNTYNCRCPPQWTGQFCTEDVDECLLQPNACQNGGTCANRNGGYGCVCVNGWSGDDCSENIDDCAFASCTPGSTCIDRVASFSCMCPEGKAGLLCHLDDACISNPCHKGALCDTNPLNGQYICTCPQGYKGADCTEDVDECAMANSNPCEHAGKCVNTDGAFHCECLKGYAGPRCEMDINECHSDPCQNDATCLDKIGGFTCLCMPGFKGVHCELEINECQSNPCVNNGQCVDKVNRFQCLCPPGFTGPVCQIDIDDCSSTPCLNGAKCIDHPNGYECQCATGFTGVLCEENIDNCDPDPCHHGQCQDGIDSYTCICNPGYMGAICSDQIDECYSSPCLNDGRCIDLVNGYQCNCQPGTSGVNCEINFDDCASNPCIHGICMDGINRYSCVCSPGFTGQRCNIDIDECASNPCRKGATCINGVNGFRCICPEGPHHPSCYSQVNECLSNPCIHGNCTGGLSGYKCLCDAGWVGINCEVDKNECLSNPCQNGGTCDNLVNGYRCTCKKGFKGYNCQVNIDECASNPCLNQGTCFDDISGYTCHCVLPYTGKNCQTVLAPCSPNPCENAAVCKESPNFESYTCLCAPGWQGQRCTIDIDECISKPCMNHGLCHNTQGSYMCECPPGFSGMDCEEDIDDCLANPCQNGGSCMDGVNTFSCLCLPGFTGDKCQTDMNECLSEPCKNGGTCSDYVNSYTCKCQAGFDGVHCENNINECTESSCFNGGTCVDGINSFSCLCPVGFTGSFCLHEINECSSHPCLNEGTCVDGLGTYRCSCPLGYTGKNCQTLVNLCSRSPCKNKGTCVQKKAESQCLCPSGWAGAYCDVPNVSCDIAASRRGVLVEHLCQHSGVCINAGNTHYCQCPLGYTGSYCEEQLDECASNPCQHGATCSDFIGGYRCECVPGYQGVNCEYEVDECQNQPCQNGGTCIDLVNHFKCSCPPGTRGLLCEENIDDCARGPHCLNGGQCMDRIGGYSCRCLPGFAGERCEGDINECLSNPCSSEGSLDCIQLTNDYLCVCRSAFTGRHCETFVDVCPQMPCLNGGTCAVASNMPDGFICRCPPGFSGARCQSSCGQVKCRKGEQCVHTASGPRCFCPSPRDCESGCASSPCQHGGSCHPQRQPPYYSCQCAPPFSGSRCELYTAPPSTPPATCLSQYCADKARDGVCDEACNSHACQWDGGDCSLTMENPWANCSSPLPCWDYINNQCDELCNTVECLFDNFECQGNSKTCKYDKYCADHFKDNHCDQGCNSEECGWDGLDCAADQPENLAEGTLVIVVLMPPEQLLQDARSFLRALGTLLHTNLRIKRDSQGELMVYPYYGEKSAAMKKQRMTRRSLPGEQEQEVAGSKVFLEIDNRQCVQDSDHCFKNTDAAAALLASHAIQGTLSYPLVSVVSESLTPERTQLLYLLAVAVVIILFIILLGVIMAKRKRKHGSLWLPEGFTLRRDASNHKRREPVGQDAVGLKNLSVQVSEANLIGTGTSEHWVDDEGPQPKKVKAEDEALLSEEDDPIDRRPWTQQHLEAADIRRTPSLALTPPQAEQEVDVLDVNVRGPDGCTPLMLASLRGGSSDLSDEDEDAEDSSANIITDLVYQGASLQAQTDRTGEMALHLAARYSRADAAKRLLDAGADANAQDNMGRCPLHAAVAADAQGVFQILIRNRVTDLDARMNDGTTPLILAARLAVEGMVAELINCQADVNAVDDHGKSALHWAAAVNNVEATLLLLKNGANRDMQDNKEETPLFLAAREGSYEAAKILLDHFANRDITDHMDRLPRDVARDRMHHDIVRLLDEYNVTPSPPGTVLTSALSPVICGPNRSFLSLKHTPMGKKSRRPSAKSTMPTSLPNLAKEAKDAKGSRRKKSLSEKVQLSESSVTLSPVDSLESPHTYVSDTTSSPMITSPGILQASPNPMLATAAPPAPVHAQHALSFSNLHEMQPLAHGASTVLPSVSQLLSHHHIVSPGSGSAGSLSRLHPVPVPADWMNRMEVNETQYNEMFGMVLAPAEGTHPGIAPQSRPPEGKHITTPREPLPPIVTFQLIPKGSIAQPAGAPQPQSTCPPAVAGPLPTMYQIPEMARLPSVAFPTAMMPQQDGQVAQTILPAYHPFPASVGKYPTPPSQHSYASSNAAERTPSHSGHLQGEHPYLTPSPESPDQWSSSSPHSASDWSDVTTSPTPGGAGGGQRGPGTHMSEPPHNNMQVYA
Chain of Pro-neuregulin-1, membrane-bound isoform (Homo sapiens) (Q02297 whole entry, looked up, the tested form may be a part, canonical isoform): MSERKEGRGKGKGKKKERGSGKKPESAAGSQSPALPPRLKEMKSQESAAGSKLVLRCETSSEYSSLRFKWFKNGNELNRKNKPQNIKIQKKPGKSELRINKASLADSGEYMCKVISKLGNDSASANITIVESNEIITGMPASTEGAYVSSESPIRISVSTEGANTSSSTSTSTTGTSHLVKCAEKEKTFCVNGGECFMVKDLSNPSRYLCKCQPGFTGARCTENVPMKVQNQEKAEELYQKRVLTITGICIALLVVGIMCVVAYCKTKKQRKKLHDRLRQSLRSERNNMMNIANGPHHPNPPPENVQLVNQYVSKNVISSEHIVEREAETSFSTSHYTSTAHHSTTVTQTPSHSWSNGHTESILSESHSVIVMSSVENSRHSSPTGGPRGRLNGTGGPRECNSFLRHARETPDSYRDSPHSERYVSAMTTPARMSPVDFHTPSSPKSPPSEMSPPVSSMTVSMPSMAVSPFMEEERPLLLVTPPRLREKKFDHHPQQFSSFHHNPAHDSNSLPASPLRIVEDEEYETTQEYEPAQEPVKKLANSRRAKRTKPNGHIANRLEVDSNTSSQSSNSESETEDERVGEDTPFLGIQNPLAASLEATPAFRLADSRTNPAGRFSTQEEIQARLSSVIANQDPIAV

For the compound `CCOC(=O)C=Cc1cc(F)ccc1O`, the composite z-score in assay [1] was 0.0251; in [2], 0.17; in assay [3], 0.0087; in [4], 0.207; in assay [5], -0.0641; in assay [6], -0.0469. The results for the composite z-score in assay [7], in assay [9] and in assay [10] were 0.398, -0.0919 and 0.0524, respectively. Further, the z-score in assay [8] was 0.808 (inactive).
For the compound `[N-]=[N+]=NCc1ccccc1[C@@H]1OC(c2ccc(OCCCO)cc2)=N[C@]1(Cc1ccccc1N=[N+]=[N-])C(=O)N1CCCCC1`, the composite z-score in [1] is -0.0244; in assay [2] it was 1.17; in assay [3] it was -0.0599; in assay [4], 0.227; in assay [5] it was 1.55; in assay [6] it was 1.16. The composite z-score in [7] worked out at 1.23; in assay [9], 0.882; in assay [10] it was 0.38. In addition, the z-score in assay [8] was -0.878 (inactive).
Turning to `CC(=O)n1cc(C(O)C2C=CC3C(=O)N(c4ccccc4)C(=O)C3N2Nc2ccc(C(C)C)cc2)c2ccccc21` (stereo not given), the composite z-score in assay [1] was 0.657; in assay [2], 0.249; in assay [3], 0.125; in [4], 0.899; in assay [5] it was 1.55; in assay [6], 1.95. The composite z-score is 1.15 in [7], 1.07 in assay [9] and -0.0645 in [10]. The z-score in [8] was -0.833 (inactive).
Turning to `NC(=O)[C@@H]1[C@H]2C(=O)O[C@H](c3ccccc3)[C@H](c3ccccc3)N2[C@H](c2ccc(OCCO)cc2)[C@@]12C(=O)Nc1ccc(C#CCCO)cc12`, the composite z-score in [1] was 0.398; in assay [2], 0.165; in assay [3] it was 0.0122; in [4] it was 0.786; in assay [5], 0.472; in [6], 1.23. Moreover, the composite z-score is 1.22 in assay [7], -0.222 in assay [9] and -0.236 in [10]. For the same compound, in assay [8], the z-score is 1.62 (inactive).
For `C=CCNC(=O)[C@@H]1[C@H]2C(=O)O[C@H](c3ccccc3)[C@H](c3ccccc3)N2[C@H](c2ccc(O)cc2)[C@@]12C(=O)N(C(=O)OCCOC)c1ccc(C#CCCO)cc12`, the composite z-score in assay [1] was -0.0125; in assay [2], 0.376; in [3] it was -0.0222; in [4], 0.82; in [5], 0.258; in assay [6], 1.05. For the same compound, the composite z-score in assay [7] was determined as 1.35; in [9] it was 0.256; in [10], 0.0274. For the same compound, the z-score in assay [8] is 0.354 (inactive).
Consider `CCOC(=O)C1=CCC(c2ccccc2)N(S(=O)(=O)c2ccc([N+](=O)[O-])cc2)C1` (stereo not given), for which the composite z-score in [1] was -0.239; in [2] it was -0.181; in assay [3], -0.112; in assay [4], 0.154; in assay [5], 1.17; in [6], -0.0979. In addition, the composite z-score was 0.549 in assay [7], 0.06 in [9] and 0.0505 in [10]. In assay [8], the z-score is -0.877 (inactive).
`C=CCC(OC(C)=O)[C@@H]1[C@@H](N(Cc2ccc(-c3ccccc3)cc2)C(=O)Cc2ccc(F)cc2)c2cc(OCCCO)ccc2N1C(=O)Cc1ccc2ccccc2c1` (stereo not given in full): the composite z-score in [1] was -0.0873; in assay [2], -0.286; in [3] it was -0.0271; in assay [4], -0.214; in [5], -0.821; in [6], -0.0447. Besides, the composite z-score in assay [7] was -0.84; in [9] it was 0.252; in assay [10], -0.0047. The z-score in assay [8] is 0.0197 (inactive).
For the compound `C=CCOC(=O)[C@H]1[C@@H]2C(=O)O[C@@H](c3ccccc3)[C@@H](c3ccccc3)N2[C@@H](c2ccc(OCCOC(=O)[C@H]3C[C@H]4C(=O)N[C@@H](CCCCNC(C)=O)C(=O)N4[C@H]3c3cccc(OCCO)c3)cc2)[C@]12C(=O)Nc1ccc(I)cc12`, the composite z-score in [1] is 0.276; in assay [2] it was 1.01; in [3], -0.144; in [4], 0.818; in [5] it was 0.656; in assay [6], 1.29. In addition, the composite z-score in assay [7] amounted to 1.26; in assay [9], 2.65; in assay [10], 0.215. The z-score in [8] is 0.29 (inactive).
Turning to `C=C(COC)C(=O)CC[C@H](OC(C)=O)c1ccc(OCCO)cc1`, the composite z-score in assay [1] is -0.198; in [2], -0.722; in assay [3], -0.0533; in assay [4] it was 1.21; in [5] it was -0.189; in assay [6], -0.0732. Besides, the composite z-score was 1.1 in assay [7], 0.375 in assay [9] and -0.191 in assay [10]. Besides, the z-score in assay [8] is 1.08 (inactive).
On to `COc1cc(CO)cc(I)c1O[C@H]1C=C(C(=O)NCCO)C[C@@H](NCC2CCCCC2)[C@@H]1O`, for which the composite z-score in assay [1] was -0.149; in assay [2], -0.422; in assay [3], -0.0506; in assay [4], 0.542; in assay [5] it was 0.481; in assay [6], 0.579. Further, the composite z-score was found to be 0.652 in [7], 0.638 in assay [9] and 0.0505 in assay [10]. For the same compound, in [8], the z-score is -1.14 (inactive).
Turning to `C=C(C)[C@@H]1CC=C(C(O)C2C=CC3C(=O)N(c4ccccc4)C(=O)C3N2Nc2ccc(C#N)cc2)CC1` (stereo not given in full), the composite z-score in assay [1] was -0.266; in assay [2], -0.278; in [3], 0.169; in assay [4], 0.783; in assay [5], 1.65; in assay [6] it was 1.81. Also, the results for the composite z-score in assay [7], in [9] and in assay [10] were 1.33, 1.53 and -0.112, respectively. Moreover, the z-score in [8] was -1.74 (inactive).
